{"source": "paper PMC7862700", "about": "“An all-to-all approach to the identification of sequence-specific readers for epigenetic DNA modifications on cytosine”", "experiment_in_all_cases": "DAPPL (digital affinity profiling via proximity ligation, sequencing); 10 mM Tris-HCl pH 7.5, 50 mM NaCl, 1 mM DTT, 4% glycerol, room temperature, 30 min; GST-TFs on glutathione beads, 16-mer random dsDNA library, 0.1% formaldehyde crosslink after washing; high values mean tight binding", "settings_in_all_cases": "protein: recombinant; tags: N-terminal GST; dsDNA, one strand shown", "key": {"FLI1": {"target": "T1, FLI1 (Homo sapiens, UniProt Q01543 1-452)", "T1 sequence": "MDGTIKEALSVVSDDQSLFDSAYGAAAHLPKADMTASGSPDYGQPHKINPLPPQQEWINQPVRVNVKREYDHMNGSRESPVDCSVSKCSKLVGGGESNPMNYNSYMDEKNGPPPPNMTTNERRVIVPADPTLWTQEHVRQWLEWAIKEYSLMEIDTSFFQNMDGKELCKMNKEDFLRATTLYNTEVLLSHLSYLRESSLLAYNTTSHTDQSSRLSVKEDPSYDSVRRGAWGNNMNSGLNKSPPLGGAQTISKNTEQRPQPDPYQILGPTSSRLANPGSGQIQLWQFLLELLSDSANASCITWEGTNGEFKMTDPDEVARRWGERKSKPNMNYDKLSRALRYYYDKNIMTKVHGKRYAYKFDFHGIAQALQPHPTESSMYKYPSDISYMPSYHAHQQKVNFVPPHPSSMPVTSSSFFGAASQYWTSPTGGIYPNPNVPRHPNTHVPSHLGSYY", "method_in_brief": "(§1)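 Binding signal is defined as a hexamer's read frequency for one factor over its frequency for the tag-only sample. To obtain reads, GST-fused human transcription factors were expressed in yeast, captured on glutathione beads, barcoded with DNA and pooled with that sample. Pools met 200 nmole of a 16-mer random double-stranded DNA library in Tris/NaCl/DTT/glycerol buffer for 30 min at room temperature before washing, 0.1% formaldehyde crosslinking, proximity ligation (BsaI/T4 ligase, 1 h, 37 °C), PCR and Illumina NextSeq500 sequencing.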"}, "GABPA": {"target": "T2, GABPA (Homo sapiens, UniProt Q06546 1-454)", "T2 sequence": "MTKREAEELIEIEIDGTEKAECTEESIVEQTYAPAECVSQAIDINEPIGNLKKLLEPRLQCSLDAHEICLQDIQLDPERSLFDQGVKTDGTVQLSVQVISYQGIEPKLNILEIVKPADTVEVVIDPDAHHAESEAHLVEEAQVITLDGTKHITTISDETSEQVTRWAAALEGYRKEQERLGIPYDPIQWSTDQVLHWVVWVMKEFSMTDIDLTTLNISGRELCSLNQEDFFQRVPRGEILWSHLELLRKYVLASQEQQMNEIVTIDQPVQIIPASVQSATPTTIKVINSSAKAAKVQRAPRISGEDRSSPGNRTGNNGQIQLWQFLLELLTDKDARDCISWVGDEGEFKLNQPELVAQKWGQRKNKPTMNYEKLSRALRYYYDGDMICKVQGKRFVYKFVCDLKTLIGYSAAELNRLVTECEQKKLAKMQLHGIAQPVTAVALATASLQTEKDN", "method_in_brief": "as §1"}, "ELF4": {"target": "ELF4 (Homo sapiens, UniProt Q99607 1-663)", "sequence (Q99607 whole entry)": "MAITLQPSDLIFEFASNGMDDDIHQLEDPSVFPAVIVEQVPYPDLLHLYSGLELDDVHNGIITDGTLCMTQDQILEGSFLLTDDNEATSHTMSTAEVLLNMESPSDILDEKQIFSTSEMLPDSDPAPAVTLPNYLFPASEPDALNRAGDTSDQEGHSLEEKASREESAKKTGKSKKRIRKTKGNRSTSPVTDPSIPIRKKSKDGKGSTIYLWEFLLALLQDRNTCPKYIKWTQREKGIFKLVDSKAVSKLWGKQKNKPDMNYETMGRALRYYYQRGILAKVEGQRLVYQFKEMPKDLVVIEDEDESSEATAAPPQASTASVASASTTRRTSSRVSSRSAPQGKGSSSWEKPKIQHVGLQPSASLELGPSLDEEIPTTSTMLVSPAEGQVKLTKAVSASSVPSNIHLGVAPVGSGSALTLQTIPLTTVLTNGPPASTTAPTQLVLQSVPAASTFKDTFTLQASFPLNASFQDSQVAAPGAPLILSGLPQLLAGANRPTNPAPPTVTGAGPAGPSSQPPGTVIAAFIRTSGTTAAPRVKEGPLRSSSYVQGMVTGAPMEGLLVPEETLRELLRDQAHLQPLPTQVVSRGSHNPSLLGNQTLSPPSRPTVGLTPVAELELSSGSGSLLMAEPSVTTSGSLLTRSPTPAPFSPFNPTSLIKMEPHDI", "method_in_brief": "as §1"}, "ERF": {"target": "T3, ERF (Homo sapiens, UniProt P50548 1-548)", "T3 sequence": "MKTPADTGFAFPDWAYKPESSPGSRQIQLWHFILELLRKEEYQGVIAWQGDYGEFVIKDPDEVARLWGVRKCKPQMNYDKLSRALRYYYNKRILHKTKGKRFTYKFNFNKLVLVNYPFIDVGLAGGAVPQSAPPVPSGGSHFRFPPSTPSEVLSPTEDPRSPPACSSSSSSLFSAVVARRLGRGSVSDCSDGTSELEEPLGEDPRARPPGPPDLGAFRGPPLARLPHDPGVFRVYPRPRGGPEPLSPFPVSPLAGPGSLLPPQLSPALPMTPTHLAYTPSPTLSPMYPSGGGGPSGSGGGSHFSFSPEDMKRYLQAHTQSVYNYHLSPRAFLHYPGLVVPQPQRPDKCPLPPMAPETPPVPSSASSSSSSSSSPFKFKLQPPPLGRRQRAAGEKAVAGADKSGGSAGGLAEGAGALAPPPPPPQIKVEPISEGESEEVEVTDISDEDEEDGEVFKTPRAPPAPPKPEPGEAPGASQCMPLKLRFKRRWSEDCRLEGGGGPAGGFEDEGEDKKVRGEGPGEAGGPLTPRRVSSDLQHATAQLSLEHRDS", "method_in_brief": "as §1"}, "SPDEF": {"target": "T4, SPDEF (Homo sapiens, UniProt O95238 1-335)", "T4 sequence": "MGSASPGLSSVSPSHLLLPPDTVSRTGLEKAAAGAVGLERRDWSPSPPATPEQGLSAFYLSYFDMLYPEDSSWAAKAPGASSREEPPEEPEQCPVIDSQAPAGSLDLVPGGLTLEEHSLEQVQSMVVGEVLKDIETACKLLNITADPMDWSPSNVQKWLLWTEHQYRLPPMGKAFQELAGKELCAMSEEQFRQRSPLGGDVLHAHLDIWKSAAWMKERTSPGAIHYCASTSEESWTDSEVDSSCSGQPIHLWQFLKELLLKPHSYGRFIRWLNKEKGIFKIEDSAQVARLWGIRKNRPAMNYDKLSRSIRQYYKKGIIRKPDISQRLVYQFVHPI", "method_in_brief": "as §1"}, "ETV7": {"target": "T5, ETV7 (Homo sapiens, UniProt Q9Y603 1-341)", "T5 sequence": "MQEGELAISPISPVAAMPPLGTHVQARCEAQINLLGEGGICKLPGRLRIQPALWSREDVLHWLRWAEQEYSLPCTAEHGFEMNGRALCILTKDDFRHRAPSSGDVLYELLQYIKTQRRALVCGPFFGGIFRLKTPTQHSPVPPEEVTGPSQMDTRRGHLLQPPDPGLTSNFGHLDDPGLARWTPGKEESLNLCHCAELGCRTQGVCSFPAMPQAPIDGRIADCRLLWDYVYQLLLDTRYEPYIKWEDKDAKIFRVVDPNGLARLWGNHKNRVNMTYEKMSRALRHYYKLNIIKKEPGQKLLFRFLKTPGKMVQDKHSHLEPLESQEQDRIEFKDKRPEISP", "method_in_brief": "as §1"}, "ETV3": {"target": "T6, ETV3 (Homo sapiens, UniProt P41162-2 1-143)", "T6 sequence": "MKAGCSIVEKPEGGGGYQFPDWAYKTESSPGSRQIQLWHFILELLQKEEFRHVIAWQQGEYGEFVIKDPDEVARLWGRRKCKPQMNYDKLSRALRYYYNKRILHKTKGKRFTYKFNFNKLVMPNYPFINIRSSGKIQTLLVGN", "method_in_brief": "as §1"}, "ETV6": {"target": "ETV6 (Homo sapiens, UniProt P41212 1-452)", "sequence (P41212 whole entry)": "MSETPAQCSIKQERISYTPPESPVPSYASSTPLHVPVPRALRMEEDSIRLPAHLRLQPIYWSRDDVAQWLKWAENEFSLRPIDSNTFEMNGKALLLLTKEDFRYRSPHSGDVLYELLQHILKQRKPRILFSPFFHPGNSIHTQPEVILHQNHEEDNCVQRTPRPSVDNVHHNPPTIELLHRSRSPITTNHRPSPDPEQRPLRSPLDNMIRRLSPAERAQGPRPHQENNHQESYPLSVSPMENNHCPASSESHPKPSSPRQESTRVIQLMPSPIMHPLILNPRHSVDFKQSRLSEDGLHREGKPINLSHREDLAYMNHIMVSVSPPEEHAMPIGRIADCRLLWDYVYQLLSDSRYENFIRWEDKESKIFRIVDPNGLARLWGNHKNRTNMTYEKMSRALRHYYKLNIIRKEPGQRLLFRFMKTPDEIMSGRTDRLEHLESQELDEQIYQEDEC", "method_in_brief": "as §1"}}}
{"sequence": "ACCGTT", "values": [{"measurement": "binding signal", "setting": "FLI1", "result": "1.03 fold enrichment (6-mer frequency, TF over GST control)"}, {"measurement": "binding signal", "setting": "GABPA", "result": "1.02 fold enrichment (6-mer frequency, TF over GST control)"}, {"measurement": "binding signal", "setting": "ELF4", "result": "1 fold enrichment (6-mer frequency, TF over GST control)"}, {"measurement": "binding signal", "setting": "ERF", "result": "1.05 fold enrichment (6-mer frequency, TF over GST control)"}, {"measurement": "binding signal", "setting": "SPDEF", "result": "1.01 fold enrichment (6-mer frequency, TF over GST control)"}, {"measurement": "binding signal", "setting": "ETV7", "result": "1.08 fold enrichment (6-mer frequency, TF over GST control)"}, {"measurement": "binding signal", "setting": "ETV3", "result": "1.01 fold enrichment (6-mer frequency, TF over GST control)"}, {"measurement": "binding signal", "setting": "ETV6", "result": "1 fold enrichment (6-mer frequency, TF over GST control)"}]}
